Anthrax LF prot: blocks Bacillus anthracis lethal factor protease. multiplex microsphere protease cleavage assay, LF. AID 588501. inhibition, % at 10 µM. P15917. hit rate 0.12% among 360,000; further: plate controls were buffer without enzyme for full effect and enzyme alone for no effect
Target sequence (P15917 whole entry, looked up): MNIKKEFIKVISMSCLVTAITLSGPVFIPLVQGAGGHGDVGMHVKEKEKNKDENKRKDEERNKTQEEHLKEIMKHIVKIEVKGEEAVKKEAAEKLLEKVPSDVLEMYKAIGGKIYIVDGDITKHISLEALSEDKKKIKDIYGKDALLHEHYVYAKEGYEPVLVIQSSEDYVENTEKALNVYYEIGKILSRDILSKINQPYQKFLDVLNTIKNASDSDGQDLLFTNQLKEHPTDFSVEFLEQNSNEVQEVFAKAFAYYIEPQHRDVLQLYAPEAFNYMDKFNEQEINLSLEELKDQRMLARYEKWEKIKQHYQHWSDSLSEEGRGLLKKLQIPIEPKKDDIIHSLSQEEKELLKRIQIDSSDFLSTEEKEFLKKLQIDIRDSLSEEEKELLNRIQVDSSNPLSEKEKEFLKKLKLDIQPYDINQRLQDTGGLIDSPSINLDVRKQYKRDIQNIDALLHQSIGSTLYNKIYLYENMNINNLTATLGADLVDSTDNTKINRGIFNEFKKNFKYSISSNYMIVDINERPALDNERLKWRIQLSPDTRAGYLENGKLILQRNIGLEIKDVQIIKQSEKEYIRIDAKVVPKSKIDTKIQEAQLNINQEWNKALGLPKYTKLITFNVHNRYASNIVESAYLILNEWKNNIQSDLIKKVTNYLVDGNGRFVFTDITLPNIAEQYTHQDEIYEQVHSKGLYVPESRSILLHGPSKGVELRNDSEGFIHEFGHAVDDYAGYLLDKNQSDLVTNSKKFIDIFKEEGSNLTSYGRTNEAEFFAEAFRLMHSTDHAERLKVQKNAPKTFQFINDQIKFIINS
Bead autofluor: counter-screen for toxin protease inhibitors: compound fluorescence | compound autofluorescence counterscreen, microsphere flow cytometry; active compounds read high | fluorescence intensity (concentration not given with the values) | hit rate 3.1% among 360,000; in the data active means fluorescence intensity above about 16000; inconclusive means no clear call, values can overlap the other calls
BoNT A protease: blocks Botulinum neurotoxin A light chain protease; multiplex microsphere protease substrate cleavage, flow cytometry; hit rate 0.17% among 360,000; inhibition, % at 10 µM; AID 588499; further: plate controls were buffer without enzyme for full effect and enzyme alone for no effect
BoNT F protease: BoNT F light chain protease inhibition; Multiplex microsphere protease cleavage assay, flow cytometry; inhibition, % at 10 µM; hit rate 0.22% among 360,000; in the data active means inhibition above about 35%, passing the limit was not always enough; inconclusive means no clear call, values can overlap the other calls; further: plate controls were buffer without enzyme for full effect and enzyme alone for no effect
3CLpro inhibitor: SARS-CoV 3CLpro protease inhibition; P0C6X7; recombinant SARS-CoV 3CLpro, quenched FRET peptide cleavage; inhibition, % at 6 µM; hit rate 0.14% among 290,000; AID 1706; in the data active means inhibition above about 12%
BJeLR viability: BJeLR cell viability loss; BJeLR (HRASV12) viability, CellTiter-Glo ATP luminescence, 48 h; inhibition, % (test concentration not listed); hit rate 0.17% among 300,000; AID 1554; in the data active means inhibition above about 50%; inconclusive means no clear call, values can overlap the other calls
An asterisk follows results filed as active; ? = inconclusive; · = no result given. An excerpt weighted towards active compounds, which were near 3.6% of everything screened. Unless noted, no stated cut-off is given here; in the data, active means inhibition above about 30%; inconclusive means no clear call, values can overlap the other calls; inactive means below that.

SMILES	Anthrax LF prot	Bead autofluor	BoNT A protease	BoNT F protease	3CLpro inhibitor	BJeLR viability
Cc1c(C(=O)Nc2ccc(F)cc2)oc2ccc(S(=O)(=O)N3CCC4(CC3)OCCO4)cc12	-1	21736*	4	5	1	1
O=C(CNc1n[nH]c(=O)[nH]c1=O)N/N=C/C1CC=CCC1 (stereo unspecified)	·	·	·	·	-3	0
Cn1c(=O)c2ncn(CC(=O)NCCOc3ccccc3)c2n(C)c1=O	-4	10311	-1	3	-1	5
O=C(/C=C/c1ccc([N+](=O)[O-])cc1)NCc1cccnc1	3	2544	1	-4	4	5
CN(CC(=O)NC1CCN(Cc2ccccc2)CC1)S(=O)(=O)c1ccc(Br)s1	2	3897	2	8	3	-5
Cc1ccccc1-c1nc(CN2CCC(C(=O)NCc3ccco3)CC2)c(C)o1	-6	21224*	2	1	-1	-4
O=C(Nc1cccnc1)c1ccccc1-c1nc(-c2ccccc2F)no1	-8	21936*	3	4	5	-5
CC1CCC(C(=O)c2c(O)c3ccccc3oc2=O)CC1 (stereo unspecified)	-1	20872*	0	4	2	5
COc1ccc(NC(=O)C[C@H]2C(=O)N(Cc3ccccc3)C[C@@H]2CSC)cc1	-1	3779	0	-4	·	·
COCCN(Cc1cn(C)nc1-c1ccc(Oc2ccccc2)cc1)C(C)C	-19	4079	-7	?	1	13
CCN1CCN(C(=O)C(=O)c2cn(CC(=O)N3CCCCCC3)c3ccccc23)CC1	10	7481	4	5	0	1
CCN(CC)c1ccc(NC(=O)Cn2nnc(-c3cccc(OC)c3OC)n2)c(C)c1	-1	20991*	-1	1	-1	3
C/C(=N\Nc1ccc2nncn2n1)c1ccccn1	·	·	·	·	-3	62*
COC(=O)Cc1ccc(NC(=S)NN2CCOCC2)cc1	-5	2480	0	-15	-3	-2
CC1(C(=O)Nc2ccc3[nH]ncc3c2)CCN1C(=O)C/C=C/c1ccccc1 (stereo unspecified)	-6	4220	0	0	·	·
CCCNC(=O)C(Cc1cccc(Cl)c1)NC(=O)c1ccccc1 (stereo unspecified)	0	2991	0	-3	·	·
CCCC1=C(C(=O)OCC)C(c2cc(Cl)cc(OC)c2OCc2ccccc2)NC(=O)N1 (stereo unspecified)	0	21474*	2	2	-1	-5
Cc1nc(-c2ccc(NC(=O)CC(C)C)cc2)cs1	3	1982	-1	-29	-6	2
COc1ccccc1-c1noc(-c2ccccc2C(=O)Nc2cccnc2)n1	2	22521*	2	2	5	-15
O=C(NCc1ccco1)c1ccccc1Br	5	8753	0	-2	-1	-10
CCCNC(=O)c1cc(SC)ccc1Cl	-9	20823*	8	7	-4	-7
CC1CN(C2CCN(C(=O)c3ccccc3)CC2)CC(C)O1 (stereo unspecified)	-2	16799*	0	1	0	2
COc1ccc2c(CC(=O)Nc3nccs3)coc2c1	-2	4040	2	-4	2	1
O=C(NCCCCNC(=O)C1CCCC1)C1CCCC1	0	22858*	0	2	-2	-3
Cc1ccc2cc(C(c3nnnn3Cc3ccccc3)N3CCN(c4ccccc4)CC3)c(=O)[nH]c2c1 (stereo unspecified)	-4	23279*	-1	-1	-3	-9
CCCCSc1nnc(-c2cc(Br)ccc2N)c(=O)[nH]1	-3	20791*	?	1	1	4
CC(C)C[C@H]1CN(CCCC[C@@H]2CNC(=O)C(=O)N2CCc2ccccc2)C(=O)C(=O)N1CCc1ccc(O)cc1	-2	6017	0	-9	·	·
Cc1ccc(OCCNC(=O)Cn2cnc3c(=O)n(C)c(=O)n(C)c32)cc1C	-2	22531*	-1	-3	-1	-2
COc1cccc(NC(=O)Cc2nnc(SCC(=O)NC(C)c3ccccc3)n2C)c1 (stereo unspecified)	-4	21780*	?	-10	-1	4
CC1(C)Cc2ccccc2-c2nnc(SCc3ccccc3)n21	7	8566	1	0	1	1

Bioassay records from PubChem BioAssay.
